Measurements taken from ChEMBL document CHEMBL4513216, “Probing the Open Global Health Chemical Diversity Library for Multistage-Active Starting Points for Next-Generation Antimalarials” (ACS Infect Dis, 2020).
Hit rate of the full screen: of about 69,000 compounds, about 8,600 (12%) showed an effect of 50% or more. Many of the other results were omitted from the sample, so strong results are more common in it than they were.

tested on: Plasmodium berghei; assay: Screen against P. berghei liver stage (PbLuc), transformed with Luciferase, at 10uM; format: functional, HepG2; details: tested at 10 uM

Compound | INHIBITION
CCc1nccn1-c1cccc(C2CCN(C(=O)COC)CC2)n1 | 20.8%
O=C(c1ccncc1F)N1C[C@@H]2CC[C@H]1CN(Cc1cccnc1)C2 | 22.7%
Cc1ncc(C(=O)NCCNC(=O)Cc2cccc(F)c2)s1 | -13.5%
Cc1ccc(NC2CCN(C(=O)CCc3nccs3)CC2)nn1 | -48.4%
CC(O)CNCc1c(C(C)C)nn(C)c1N1CCOCC1 (stereo not drawn) | 3.8%
O=C(c1ccc2c(c1)OCO2)N1CCCSCC1CN1CCCC1 (stereo not drawn) | 3.16%
Cc1cc(N2CCc3cnc(C)nc3C2)n2nc(C(F)(F)F)nc2n1 | 10.6%
CC(C)NC(=O)N1CCC2(CC1)CN(C(=O)NC(C)C)CCO2 | 11.8%
CC(C)=CCN1CCN(C(=O)c2cc(C(C)C)no2)[C@H]2CS(=O)(=O)C[C@H]21 | -7.25%
COc1cc(Oc2cnc3ccccc3n2)ccc1CN1CCCC1 | 84.9%
Cc1ccc2nnc(C(=O)NCC3CCCC3)nc2c1 | -4.01%
COc1cc(Oc2ccc(C(N)=O)cn2)ccc1CN1CCCC1 | -0.27%
CO[C@H]1CCN(Cc2cnn(C)c2)[C@@H]2CN(Cc3ccncc3)C[C@H]12 | 7.31%
CN(C)CCN1CCOCC2(C1)CN(Cc1ccco1)CCO2 (stereo not drawn) | 26.7%
CN(Cc1cccs1)c1nc2c(cnn2C(C)(C)C)c(=O)[nH]1 | 53.5%
CC(C)(C)c1nc(CN(Cc2cccs2)CC2CCCO2)no1 (stereo not drawn) | 11.2%
CNC(=O)C(C)(C)N(C)C(=O)c1cc(COc2ccccc2OC)[nH]n1 | -4.23%
OC1(CN2CCCC2)CCCN(Cc2ccc(F)cc2Cl)C1 (stereo not drawn) | 13.7%
CS(=O)(=O)N1C[C@H](C(=O)Nc2cnccn2)C[C@H]2OCC[C@H]21 | 61.5%
Cn1c(C2CC2)nc2c1CCN(CC(=O)Nc1nccs1)C2 | 11.9%
O=C1N(CCCc2ccccc2)CCCC1(O)CNCC1CCCCC1 (stereo not drawn) | 39.5%
COCCN1C(=O)CO[C@H]2CN(Cc3ccccc3Cl)C[C@@H]21 | 63.4%

Compound | INHIBITION
Cc1ccoc1C(=O)N1Cc2c(Cn3ccnc3)nn(C)c2C1 | 39.2%
Cc1ccc(NCc2cncc3c2CCN(C(=O)C2CC=CC2)C3)nn1 | -25%
Cc1cc(NC(=O)N2CCCC2C(C)(C)O)c2ncccc2c1 (stereo not drawn) | 35.4%
O=C(NC1CCC1)C1=NOC2(CCN(Cc3ccc(F)cc3)C2)C1 (stereo not drawn) | 64.9%
O=C(NCc1cccnc1N1CCc2ccccc2C1)c1cnc[nH]1 | -11.6%
COc1cc(/C=C/c2ncc(C(=O)O)s2)cc(Cl)c1O | -20.9%
Cc1cc(C)n(CC2CCCCN2C(=O)CCc2ccncc2)n1 (stereo not drawn) | 4.52%
COc1ccccc1CNc1ncc(-c2cc(C)no2)c(C(C)C)n1 | 79.7%
CN(C)c1cc2c(nn1)CCN(C(=O)c1cc3c(s1)CCCC3)C2 | -2.13%
CC(C)c1nc(CN2CCN(C(=O)CC3CCCCC3)CC2)no1 | -3.21%
Cn1cc(CN2CCCC(c3nc(O)cc(-c4cccs4)n3)C2)cn1 (stereo not drawn) | -15.1%
CC1COCCN1C(=O)Cc1cc(Cl)c2c(c1)OCCO2 (stereo not drawn) | 26.8%
Cn1ccnc1CNC(=O)CCc1cccc(F)c1 | -0.35%
CC1=Nc2c(c(=O)[nH]n2C(C)C)C(c2ccc3nccnc3c2)S1 (stereo not drawn) | 58.5%
COc1ccc(C)cc1C(C)NCc1cccn1C (stereo not drawn) | -40.7%
CC(C)C1=NOC2(CCN(C(=O)C3CCCC3)CC2)C1 | 20.9%
CCNc1nnc(SCc2nnc(C(C)(C)C)o2)s1 | -7.93%
CN(CC1CCCCC1)C(=O)c1ccc(-n2ncc(C#N)c2N)cc1 | 52.7%
CC(C)Cc1nc(CN(C)CCOc2ccccc2F)no1 | 34.7%
Cc1ccnc(OCC(=O)N2CCN(c3ncccn3)CC2)n1 | -17.8%
Fc1ccc(CN2CCCC2Cn2cncn2)c2ncccc12 (stereo not drawn) | 79.2%
Cn1cc(CN2CCc3nc(-c4ccccn4)nc(O)c3C2)cn1 | 52.3%

Compound | INHIBITION
CCOCc1nnc2n1CCN(Cc1c(C)noc1C)CC2 | 30.3%
COCc1nc2cc(NCc3scnc3C)ccc2o1 | 70.5%
Cc1nc(CN2CCCC2Cn2cncn2)no1 (stereo not drawn) | 34.95%
CCCN(CC(=O)OC)S(=O)(=O)c1cnc2c(c1)c(C)nn2C | 57.6%
Cc1cc(C(F)(F)F)c2c(=O)n(Cc3cc(C)on3)n(C)c2n1 | 42.1%
OCC1CCCN1c1cc(NCCc2ccccn2)ncn1 (stereo not drawn) | 64.1%
O=C(N1CCCC1)N1CCc2onc(COc3cccnc3)c2C1 | 20.6%
CCn1nc(C)c2nc(C(C)C)nc(N(C)Cc3ccco3)c21 | 11.8%
CCOc1ccc(Cl)c(C(=O)N2CCCN(CC(N)=O)CC2)n1 | 47%
COCCNC(=O)Nc1cccc(COCCOC(C)C)c1 | 18.6%
OCC1(CC2CCCCO2)CCN(c2cnc3ccccc3n2)CC1 (stereo not drawn) | 83.9%
CCOc1cc(C(=O)n2cccn2)cc(OCC)c1OCC | -30.6%
COc1cccc2[nH]c(C(=O)N3CCNCC3C(N)=O)cc12 (stereo not drawn) | 12.285%
COCCN1C(=O)CO[C@H]2CN(Cc3ccccc3OC)C[C@H]21 | -17.2%
COc1ccccc1C(C)NC(=O)N1CCC(n2cncn2)CC1 (stereo not drawn) | 11.2%
Cc1nn(C)c2c(N3CCCC3)nc(C3CC3)nc12 | 34.5%
CCCC1CCCN(Cc2csc(-c3ncccn3)n2)CC1 (stereo not drawn) | 91.7%
COc1ncccc1NC(=O)N1CCCC(CNC(=O)OC(C)(C)C)C1 (stereo not drawn) | 57.7%
COc1cc(F)cc2sc(NC(=O)COCC3CCCO3)nc12 (stereo not drawn) | 16.1%
CCC(C)(CC(=O)OC)NCc1noc(C)n1 (stereo not drawn) | -31.9%
CC1CCCN(C(=O)Nc2ccc(F)c(C(N)=O)c2)C1 (stereo not drawn) | 23.6%
CC(=O)Nc1nc(CNc2ccccc2CCC(F)(F)F)cs1 | 42.6%

Compound | INHIBITION
CN1CCN(C2COC3(CCN(CC4CC4)CC3)C2)CC1 (stereo not drawn) | -30.1%
CNc1ccnc(N2C[C@@H](C)[C@](O)(C3CC3)C2)n1 | 39.9%
CN(C)C(=O)N1CC[C@H]2[C@H]1CCN2c1nncs1 | 2.4%
Cc1ccc2cc(C(=O)NCCN3CCS(=O)(=O)CC3)c(C)nc2c1 | 74.7%
Cc1cccc(OCCN2CCCC(c3cc(C(N)=O)[nH]n3)C2)c1 (stereo not drawn) | -46.4%
CCOCCN1CCN(CC(=O)N2CCC2)CC1CC (stereo not drawn) | -20.2%
Cc1csc2ncc(-c3ccnc(N4CCCC4)n3)c(=O)n12 | -71.6%
COc1cc(N2CC[C@H]3O[C@@H](C(=O)NC4CCCC4)CC[C@H]32)ncn1 | -5.31%
Cc1nn(C)c2c(NCc3ccncc3)nc(C3CC3)nc12 | -6.91%
CN(C)C(=O)Cc1ccc(NC(=O)NC2CCCC2)cc1 | -36.6%
O=C(NC1CC1)[C@H]1C[C@H]2OCC[C@H]2N(CC2CCOCC2)C1 | 25.4%
Cn1c(=O)c2cc(C(=O)NCc3ccncc3)ccc2n(C)c1=O | -4.82%
COC(=O)c1cc(C(=O)N2CCCCC2C)n(-c2ccccc2)n1 (stereo not drawn) | 13.4%
CCC(=O)Nc1ccc(OCC(=O)N(C)C(C)c2ccon2)cc1 (stereo not drawn) | 10.7%
Cc1nc(O)cc(C2CCCN2CCO)n1 (stereo not drawn) | 13.5%
CCn1nc(C)c2c1cnn2CC(=O)Nc1ccc(OC)cc1C | 45.4%
c1coc(-c2[nH]c3ncccc3c2CN2CCCOCC2)c1 | 50.1%
Cc1cccc(C2CC(=O)Nc3c2c(=O)[nH]n3C(C)C)c1 (stereo not drawn) | 71.3%
c1nc2c(c(NC3CCC3)n1)CCNCC2 | 17.2%
Cc1n[nH]c(SCC(=O)NC(c2ccccn2)C(C)C)n1 (stereo not drawn) | 58.7%
CCCS(=O)(=O)NC1CCc2c(ccc(=O)n2CC2CC2)C1 (stereo not drawn) | 43.9%
Cc1cnc(N2CC[C@@]3(O)CCCC[C@H]3C2)nc1-c1ccnn1C | 30.4%

Compound | INHIBITION
Cn1ccnc1C1(O)CCN(C(=O)CCc2ccccc2)CC1 | 27.465%
COCC(=O)Nc1nnc2n(Cc3cccc(OC)c3)[nH]c(C)c1-2 | -14.8%
Cc1ccc(C(=O)N(C)Cc2ccc3c(c2)OCO3)c(=O)[nH]1 | 17.8%
Cc1nccc([C@@H]2C[C@@H]3CCN(S(=O)(=O)C4CC4)C[C@H]3O2)n1 | -37.9%
Cc1cc(C)n(-c2ccc(C(=O)NCC(CO)Cc3cccs3)cc2)n1 (stereo not drawn) | 23.9%
CNC(=O)CS(=O)(=O)Cc1cc(Cl)c2c(c1)OCCCO2 | 6.14%
Cn1ccc2ccc(C(=O)Nc3nc[nH]n3)cc21 | 46.4%
CN(C)S(=O)(=O)N1C[C@H]2CCC[C@@]2(COCc2ccccn2)C1 | 31.9%
O=C(Nc1nncs1)C1CSCN1C(=O)C1CCCC1 (stereo not drawn) | 20.5%
Cc1nn(-c2ccccn2)c2c1C(c1cnn(C)c1)SCC(=O)N2 (stereo not drawn) | 41.5%
NCc1ccc(OC(F)F)cc1OC(F)F | 74%
Cc1ccc(OCC(O)COC2CCOCC2)c(Cl)c1 (stereo not drawn) | 71.3%
CCc1nc(Cn2ccnc2-c2nccn2C)no1 | 45.2%
Cc1noc(C)c1CN1CCc2ncnc(-c3ccncc3)c2CC1 | 90.1%
CN1CCOCC12CCN(c1nncs1)CC2 | -7.24%
COc1ccccc1N1CCN(Cc2ncc(C)c(OC)c2C)CC1=O | 37.4%
O=C(C1CC(F)(F)C1)N1C[C@@H]2CN(Cc3ccoc3)CCO[C@@H]2C1 | -35.1%
CCN(CC)Cc1nc2c(o1)CN(C(=O)c1ccc3[nH]ccc3c1)C2 | 0.804%
CCNC(=O)N1CCC(NC(=O)NCCc2cccc(C)c2)C1 (stereo not drawn) | 77.7%
Cc1nc(Nc2cnccn2)cc(C2CCN(CCO)C2)n1 (stereo not drawn) | 23.2%
